Reference: PubChem BioAssay AID1159580 (chemical genetic matrix, 2015)
Hit rate of the full screen: of about 5,500 compounds, about 2,000 (36%) were called active. Roughly 18% stayed inconclusive and do not appear here. Rule as the data show it: active = normalized growth mostly below about 0.91 (no sharp cut-off); inconclusive = no clear call, values can overlap the other calls; inactive = mostly above about 0.92. The list shows a part of the results.

Experiment: chemical genetic growth profiling, strain panel (AID 1159580);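 also: tested at 20 µM; growth read once vehicle control cultures reached saturation at 30 °C; 1 = growth at the plate median or of vehicle wells; lower values mean less growth of the strain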
Settings: growth OD
[1] = S. cerevisiae deletion strains, locus YHR030C, strain SLT2, active compounds read low
[2] = S. cerevisiae deletion strains, locus YJL095W, strain BCK1, active compounds read low
[3] = S. cerevisiae deletion strains, locus YBR021W, strain FUR4, active compounds read low
[4] = S. cerevisiae deletion strains, locus YBR229C, strain ROT2, active compounds read low
[5] = S. cerevisiae deletion strains, locus YCL029C, strain bik1, active compounds read low
[6] = S. cerevisiae deletion strains, locus YDL035C, strain GPR1, active compounds read low
[7] = S. cerevisiae deletion strains, locus YDL074C, strain BRE1, active compounds read low
[8] = S. cerevisiae deletion strains, locus YDL101C, strain DUN1, active compounds read low
[9] = S. cerevisiae deletion strains, locus YDL134C, strain PPH21, active compounds read low
[10] = S. cerevisiae deletion strains, locus YDL185W, strain tfp1, active compounds read low
[11] = S. cerevisiae deletion strains, locus YDL192W, strain arf1, active compounds read low
[12] = S. cerevisiae deletion strains, locus YDR101C, strain arx1, active compounds read low
[13] = S. cerevisiae deletion strains, locus YDR162C, strain NBP2, active compounds read low
[14] = S. cerevisiae deletion strains, locus YDR318W, strain mcm21, active compounds read low
[15] = S. cerevisiae deletion strains, locus YDR388W, active compounds read low
[16] = S. cerevisiae deletion strains, locus YDR502C, strain sam2, active compounds read low
[17] = S. cerevisiae deletion strains, locus YEL061C, strain CIN8, active compounds read low
[18] = S. cerevisiae deletion strains, locus YER110C, active compounds read low
[19] = S. cerevisiae deletion strains, locus YER155C, strain BEM2, active compounds read low
[20] = S. cerevisiae deletion strains, locus YER167W, strain BCK2, active compounds read low
[21] = S. cerevisiae deletion strains, locus YGL078C, strain dbp3, active compounds read low
[22] = S. cerevisiae deletion strains, locus YGL086W, strain mad1, active compounds read low
[23] = S. cerevisiae deletion strains, locus YGL248W, strain PDE1, active compounds read low
[24] = S. cerevisiae deletion strains, locus YGR135W, strain pre9, active compounds read low
[25] = S. cerevisiae deletion strains, locus YGR252W, strain gcn5, active compounds read low
[26] = S. cerevisiae deletion strains, locus YHR079C, strain IRE1 (second series), active compounds read low
[27] = S. cerevisiae deletion strains, locus YHR094C, strain hxt1, active compounds read low
[28] = S. cerevisiae deletion strains, locus YHR129C, strain ARP1, active compounds read low
[29] = S. cerevisiae deletion strains, locus YHR200W, strain rpn10, active compounds read low
[30] = S. cerevisiae deletion strains, locus YIL066C, strain RNR3, active compounds read low
[31] = S. cerevisiae deletion strains, locus YIL073C, strain SPO22, active compounds read low
[32] = S. cerevisiae deletion strains, locus YIL125W, strain kgd1, active compounds read low
[33] = S. cerevisiae deletion strains, locus YIR030C, strain dcg1, active compounds read low
[34] = S. cerevisiae deletion strains, locus YJL134W, strain LCB3, active compounds read low
[35] = S. cerevisiae deletion strains, locus YJL168C, strain set2, active compounds read low
[36] = S. cerevisiae deletion strains, locus YJL187C, strain SWE1 (second series), active compounds read low
[37] = S. cerevisiae deletion strains, locus YJR043C, strain POL32, active compounds read low
[38] = S. cerevisiae deletion strains, locus YKL009W, strain mrt4, active compounds read low
[39] = S. cerevisiae deletion strains, locus YKL068W, active compounds read low
[40] = S. cerevisiae deletion strains, locus YKL085W, strain MDH1 (second series), active compounds read low
[41] = S. cerevisiae deletion strains, locus YKL085W, strain MDH1, active compounds read low
[42] = S. cerevisiae deletion strains, locus YKR001C, strain vps1, active compounds read low
[43] = S. cerevisiae deletion strains, locus YLR039C, strain RIC1, active compounds read low
[44] = S. cerevisiae deletion strains, locus YLR058C, strain SHM2, active compounds read low
[45] = S. cerevisiae deletion strains, locus YLR102C, strain apc9, active compounds read low
[46] = S. cerevisiae deletion strains, locus YLR262C, strain YPT6, active compounds read low
[47] = S. cerevisiae deletion strains, locus YLR268W, strain sec22, active compounds read low
[48] = S. cerevisiae deletion strains, locus YLR330W, strain CHS5, active compounds read low
[49] = S. cerevisiae deletion strains, locus YLR342W, strain FKS1 (second series), active compounds read low
[50] = S. cerevisiae deletion strains, locus YLR371W, strain rom2, active compounds read low
[51] = S. cerevisiae deletion strains, locus YLR418C, strain cdc73, active compounds read low
[52] = S. cerevisiae deletion strains, locus YML016C, strain PPZ1, active compounds read low
[53] = S. cerevisiae deletion strains, locus YML032C, strain rad52, active compounds read low
[54] = S. cerevisiae deletion strains, locus YML124C, strain tub3, active compounds read low
[55] = S. cerevisiae deletion strains, locus YMR078C, strain ctf18, active compounds read low
[56] = S. cerevisiae deletion strains, locus YMR223W, strain ubp8, active compounds read low
[57] = S. cerevisiae deletion strains, locus YMR307W, strain GAS1, active compounds read low
[58] = S. cerevisiae deletion strains, locus YNL067W, strain RPL9B, active compounds read low
[59] = S. cerevisiae deletion strains, locus YNL233W, strain BNI4, active compounds read low
[60] = S. cerevisiae deletion strains, locus YNL250W, strain rad50, active compounds read low
[61] = S. cerevisiae deletion strains, locus YNL271C, strain bni1, active compounds read low
[62] = S. cerevisiae deletion strains, locus YNL298W, strain CLA4, active compounds read low
[63] = S. cerevisiae deletion strains, locus YNL307C, strain MCK1, active compounds read low
[64] = S. cerevisiae deletion strains, locus YNR052C, strain pop2, active compounds read low
[65] = S. cerevisiae deletion strains, locus YOL012C, strain htz1
[66] = S. cerevisiae deletion strains, locus YOL147C, strain pex11, active compounds read low
[67] = S. cerevisiae deletion strains, locus YOR061W, strain CKA2, active compounds read low
[68] = S. cerevisiae deletion strains, locus YOR069W, strain VPS5, active compounds read low
[69] = S. cerevisiae deletion strains, locus YOR136W, strain idh2, active compounds read low
[70] = S. cerevisiae deletion strains, locus YOR144C, strain elg1, active compounds read low
[71] = S. cerevisiae deletion strains, locus YOR184W, strain ser1, active compounds read low
[72] = S. cerevisiae deletion strains, locus YOR316C, strain cot1, active compounds read low
[73] = S. cerevisiae deletion strains, locus YPL055C, strain LGE1, active compounds read low
[74] = S. cerevisiae deletion strains, locus YPR119W, strain clb2, active compounds read low
[75] = S. cerevisiae deletion strains, locus YPR141C, strain kar3, active compounds read low
[76] = S. cerevisiae deletion strains, locus YPR163C, strain tif3, active compounds read low
[77] = S. cerevisiae deletion strains, locus YPR167C, strain met16, active compounds read low
[78] = S. cerevisiae deletion strains, strain wtn01, active compounds read low

Measured: normalized growth

COc1ccc(-c2coc3c(O)c(O)c(OC)cc3c2=O)cc1
inactive: [1] 0.96 | S. cerevisiae deletion strains, locus YHR079C, strain IRE1, active compounds read low 0.969 | [2] 0.955 | S. cerevisiae deletion strains, locus YJR066W, strain TOR1, active compounds read low 0.912 | S. cerevisiae deletion strains, locus YLR113W, strain HOG1, active compounds read low 0.955 | S. cerevisiae deletion strains, locus YNL183C, strain NPR1, active compounds read low 0.888 | S. cerevisiae deletion strains, locus YOR231W, strain MKK1, active compounds read low 0.971 | S. cerevisiae deletion strains, locus YPL256C, strain CLN2, active compounds read low 0.953

COc1ccc(-c2coc3c(OC)c(OC)ccc3c2=O)cc1
active: [3] 0.728 | S. cerevisiae deletion strains, locus YGR229C, strain SMI1, active compounds read low 0.787
inactive: [4] 0.996 | [5] 0.998 | [6] 0.963 | [7] 0.917 | [8] 0.969 | [9] 0.924 | [10] 1.01 | [11] 0.997 | [12] 0.985 | [13] 0.875 | [14] 0.988 | [15] 1 | [16] 0.986 | [17] 0.986 | [18] 1.01 | [19] 0.988 | [20] 0.974 | [21] 1 | [22] 0.958 | [23] 0.957 | [24] 0.968 | [25] 0.82 | [1] 0.984 | [26] 1.01 | [27] 1.01 | [28] 0.983 | [29] 1.01 | [30] 0.925 | [31] 0.99 | [32] 1 | [33] 0.998 | [2] 0.838 | [34] 0.995 | [35] 1.01 | [36] 0.957 | [37] 0.899 | S. cerevisiae deletion strains, locus YJR075W, strain HOC1, active compounds read low 0.95 | [38] 0.988 | [39] 1 | [40] 0.994 | [41] 0.994 | [42] 0.948 | [43] 0.907 | [44] 0.974 | [45] 1.01 | [46] 0.906 | [47] 0.953 | [48] 0.972 | [49] 0.912 | [50] 1.01 | [51] 0.879 | [52] 0.993 | [53] 0.995 | [54] 0.997 | [55] 1.02 | [56] 1.01 | S. cerevisiae deletion strains, locus YMR263W, strain SAP30, active compounds read low 0.931 | [57] 0.834 | [58] 0.941 | S. cerevisiae deletion strains, locus YNL128W, strain TEP1, active compounds read low 0.973 | S. cerevisiae deletion strains, locus YNL153C, strain GIM3, active compounds read low 0.955 | [59] 0.884 | [60] 1.03 | [61] 0.997 | [62] 0.997 | [63] 0.96 | S. cerevisiae deletion strains, locus YNL322C, strain KRE1, active compounds read low 0.98 | [64] 1.01 | [65] 1.11 | [66] 0.989 | [67] 0.995 | [68] 0.998 | [69] 1 | [70] 0.994 | [71] 0.917 | [72] 1 | [73] 0.888 | [74] 1.02 | [75] 1 | [76] 0.999 | [77] 1 | [78] 0.988

COc1ccc(-c2coc3c(OC)c(O)ccc3c2=O)cc1
active: [9] 0.888 | [13] 0.792 | [22] 0.929 | [42] 0.896 | [51] 0.808 | [63] 0.896
inactive: [3] 0.951 | [4] 0.92 | [5] 0.97 | [6] 0.935 | [7] 0.9 | [8] 0.928 | [10] 0.949 | [11] 0.931 | [12] 0.944 | [14] 0.951 | [15] 0.965 | [16] 0.953 | [17] 0.958 | [18] 0.953 | [19] 0.997 | [20] 0.956 | [21] 0.961 | [23] 0.927 | [24] 0.931 | [25] 0.826 | [1] 0.976 | [26] 0.946 | [27] 0.952 | [28] 0.96 | [29] 0.936 | [30] 0.882 | [31] 0.884 | [32] 0.967 | [33] 0.962 | [2] 0.813 | [34] 0.968 | [35] 0.963 | [36] 0.916 | [37] 0.914 | [38] 0.928 | [39] 0.946 | [40] 0.944 | [41] 0.944 | S. cerevisiae deletion strains, locus YKL190W, strain CNB1, active compounds read low 0.958 | [43] 0.861 | [44] 0.931 | [45] 0.965 | [46] 0.86 | [47] 0.942 | [48] 0.953 | [49] 0.86 | [50] 0.969 | [52] 0.963 | [53] 0.958 | [54] 0.952 | [55] 0.95 | [56] 0.943 | [57] 0.769 | [58] 0.918 | [59] 0.892 | [60] 0.968 | [61] 0.945 | [62] 0.94 | [64] 0.964 | S. cerevisiae deletion strains, locus YOL006C, strain TOP1, active compounds read low 0.742 | [65] 0.945 | [66] 0.966 | [67] 0.933 | [68] 0.969 | [69] 0.98 | [70] 0.966 | [71] 0.876 | [72] 0.961 | [73] 0.86 | [74] 0.977 | [75] 0.955 | [76] 0.931 | [77] 0.954 | [78] 0.962 | S. cerevisiae strains, strain wild type, active compounds read low 0.95
